EP2 antag = EP2 receptor (human) inhibition. P43116. C6 glioma cells expressing human EP2, cAMP TR-FRET; cells stimulated with saturating PGE2. inhibition, % at 25 µM. 260,000 tested, 0.52% active;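 active means percent inhibition above 40 after rounding to a whole number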;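 further: rat C6 glioma host cells with rolipram phosphodiesterase inhibitor present; the protocol text gives 20 µM as final concentration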
S1P4 agonist = agonists of human S1P4 receptor; activation, % at 4.98 µM; S1P4-expressing cell line, agonist reporter assay; 220,000 tested, 0.35% active; in the data active means activation above about 11%;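 further: 0% = DMSO vehicle and 100% = reference agonist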
S1P4 antag = antagonists of human S1P4 receptor | O95977 | S1P4-expressing cells, antagonist mode, reporter read-out | inhibition, % at 4.98 µM | 220,000 tested, 0.26% active; in the data active means inhibition above about 29%;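 further: 0% = wells stimulated with agonist and 100% = vehicle wells without agonist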
EP2 mod = modulators of human EP2 prostaglandin E2 receptor | P43116 | EP2-expressing cells, cAMP HTRF FRET, PGE2 co-stimulation | induction, % at 25 µM | 260,000 tested, 0.83% active;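 active means compounds whose cAMP rise, as percent of the full-agonist control response, exceeds 60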;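 further: rat C6 glioma line stably carrying human EP2 under a CMV promoter; the protocol text gives 20 µM as final concentration; 100% = response of wells given 1 µM PGE2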
S1P3 antagonist = blocks the human S1P3 receptor. Q99500. CHO S1P3 NFAT-BLA reporter, FRET fluorescence, antagonist mode. inhibition, % at 4.98 µM. 170,000 tested, 0.27% active;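 active means inhibition above the plate cutoff, the mean inhibition of test wells on that plate plus 3 SD, cut at about 28% in these data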;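 further: cells challenged with S1P at its EC80 of 0.8 µM; blue over green emission ratio from cleaved BLA substrate after 4 h stimulation; 0% = S1P-stimulated wells and 100% = unstimulated DMSO-only wells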
Target sequence (Q99500 whole entry, looked up): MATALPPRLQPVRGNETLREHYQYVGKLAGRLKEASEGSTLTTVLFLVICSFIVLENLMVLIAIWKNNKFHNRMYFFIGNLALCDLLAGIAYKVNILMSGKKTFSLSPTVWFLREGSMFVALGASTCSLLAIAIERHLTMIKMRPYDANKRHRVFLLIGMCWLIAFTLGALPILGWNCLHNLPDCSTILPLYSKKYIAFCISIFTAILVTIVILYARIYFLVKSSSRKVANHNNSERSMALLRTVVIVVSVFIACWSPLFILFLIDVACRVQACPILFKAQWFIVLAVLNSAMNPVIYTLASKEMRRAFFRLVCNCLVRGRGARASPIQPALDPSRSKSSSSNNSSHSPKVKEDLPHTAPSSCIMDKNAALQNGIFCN
EP2 confirm = human EP2 receptor cAMP induction, negative in counter-screens; C6 glioma EP2 cells, cAMP HTRF induction; plus low (about EC15) PGE2 agonist; AID 1080; calls only at 20 µM (by protocol); shares compounds with EP2 mod; 1,300 tested, 47% active;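 active means cAMP induction above 50% in the main assay while under 30% in all four parallel counter assays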;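 further: rat C6 glioma cells stably expressing human EP2 receptor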
S1P4 ag conf = human S1P4 agonism, confirmation; shares compounds with S1P4 agonist; S1P4 agonist cell-based reporter assay; activation, % at 4.98 µM; 740 tested, 7% active; AID 1523; in the data active means activation above about 12%;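 further: 0% = vehicle and 100% = full reference agonist response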
S1P1 agonist = activates human S1P1, counter-screen for S1P4 agonists. shares compounds with S1P4 agonist. S1P1 agonist cell-based assay, activation. activation, % at 4.98 µM. 740 tested, 4% active; in the data active means activation above about 21%;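 further: 0% = vehicle wells and 100% = reference agonist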
S1P4 antag conf = human S1P4 antagonism, confirmation. 520 tested, 71% active. inhibition, % at 4.98 µM. AID 1524. S1P4-expressing cell line, antagonist mode, reporter read-out. shares compounds with S1P4 antag; in the data active means inhibition above about 30%
S1P1 antagonist = blocks human S1P1, counter-screen for S1P4 antagonists; shares compounds with S1P4 antag; cell-based S1P1 antagonist counterscreen, inhibition; inhibition, % at 4.98 µM; 520 tested, 37% active; AID 1564; in the data active means inhibition above about 40%;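 further: receptor stimulated with S1P near its EC80; 0% = agonist stimulated wells and 100% = vehicle only wells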
Active calls of the source: *; i = inactive; . = no result given. Hits are enriched below; roughly 1.9% of the tested compounds scored in any of these assays.

SMILES	EP2 antag	S1P4 agonist	S1P4 antag	EP2 mod	S1P3 antagonist	S1P4 antag conf	S1P1 antagonist	others
Cc1ccc(-c2nc(C)sc2CC(=O)N2CCCCC2CN2CCCC2)c(C)c1 (stereo not drawn)	7	.	.	-52	.	.	.
CCCCn1c(NC(=O)c2ccco2)c(C(=O)OCC)c2nc3ccccc3nc21	27	-1	31*	20	-15	16	5
C/C1=C\[C@@H](C)C/C=C/[C@H]2[C@@H]3O[C@]3(C)[C@@H](C)[C@H]3[C@H](Cc4c[nH]c5ccccc45)NC(=O)[C@]32C(=O)/C=C/C(=O)[C@@H]1O	24	-1	33*	-32	22	59*	25
CCC1(OC(=O)CN)C(=O)OCc2c1cc1n(c2=O)Cc2cc3ccccc3nc2-1 (stereo not drawn)	9	3	92*	2	15	64*	24
Cc1cccc(-n2c(O)c(C=Nc3ccc(Br)cn3)c(=O)[nH]c2=O)c1	4	1	-1	11	-3	.	.
CCOC(=O)c1sc(/N=C/c2c(O)n(-c3ccccc3)c(=O)[nH]c2=O)c(C#N)c1C	7	13*	12	2	.	.	.	S1P4 ag conf=-2;S1P1 agonist=-2
C=CCOc1c(CN2C3CCC2CC(O)(c2cccc(F)c2)C3)cccc1OC (stereo not drawn)	3	.	.	-51	.	.	.
CC1=CC2/C=C(\C)CCC(O)C(O)/C=C/C(=O)C23C(=O)NC(CC(C)C)C3C1C (stereo not drawn)	18	-1	64*	-15	7	114*	23
CN(C)CCN(Cc1ccc(F)cc1)C(=O)Cc1n[nH]c(=O)c2ccccc12	3	.	.	-26	.	.	.
c1cncc(C2NCCc3ccccc32)c1 (stereo not drawn)	8	.	.	-13	.	.	.
Cc1cccc(-n2c(O)c(C)c(=O)[nH]c2=S)c1	8	56*	-6	-12	-8	.	.	S1P4 ag conf=-2;S1P1 agonist=1
CCC(C)C(=O)O[C@@H]1C[C@@]2(C)[C@H](c3ccoc3)OC(=O)CC23OC2(C)O[C@]14[C@]1(C)[C@@H](CC(=O)OC)C5(C)CC1(O)[C@](O)(C5OC(=O)C1(C)OC1C)[C@@H](OC(C)=O)[C@]34O2 (stereo partly drawn)	10	.	.	4	.	.	.
COc1cc(/C=C(/C)[N+](=O)[O-])ccc1OCc1ccccc1Cl	20	-1	54*	-47	-23	120*	148*
Cc1nc(-c2ccccc2)c(CC(=O)N(CCN(C)C)C2CCN(C)CC2)s1	5	.	.	-43	.	.	.
COc1ccc(CN2CCN(C(=O)COc3ccc(C)cc3)CC2)c(OC)c1OC	14	.	.	-57	.	.	.
CN[C@@H]1[C@@H](O)C(OC2[C@@H](N)C[C@@H](N)[C@H](O[C@H]3O[C@H](C(C)O)[C@@H](O)[C@H](O)[C@H]3N)[C@H]2O)OC[C@]1(C)O (stereo partly drawn)	13	.	.	6	.	.	.
Nc1nc(-c2cccs2)c(CC(=O)N2CCCCC2CN2CCCCC2)s1 (stereo not drawn)	5	.	.	-13	.	.	.
Cc1ccc(NP(=O)(Oc2ccccc2F)Oc2ccccc2F)cc1C	4	0	-6	71*	9	.	.	EP2 confirm=i
